Measurements published in PubChem BioAssay AID504401 (The Scripps Research Institute Molecular Screening Center, 2011).
Values without a mark were called inactive. The rule behind the calls is not given here.

Test system: Imidazoline I2
Test: CYP450 and receptor off-target profile – biochemical, Ricerca HitProfilingScreen, selectivity assay for GPR7 antagonist project, late-stage follow-up (AID 504401)
Details: Ricerca radioligand binding and CYP450 panel, central, at 10 µM, stronger effect = higher value

COc1ccc(Oc2c(Cl)cnn(-c3cc(C)cc(C)c3)c2=O)cc1
inhibition: 22%
